The values that follow come from PubChem BioAssay (EPA / NIEHS).

As usually defined, the AC50 is the midpoint of the concentration-response curve, whichever way the signal moves.

Test [1] concerns the target human Peripheral-type Benzodiazepine Receptor (PBR), TSPO (gene 706) (UniProt P30536). As to the kind of experiment: NVS_MP_hPBR: NovaScreen (NVS) Membrane Protein Assay for human Peripheral-type Benzodiazepine Receptor (PBR) (AID 2283331).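 Further: hits reduce radioligand binding relative to DMSO baseline.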 In a few lines:
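Cell-free binding to human colonic membrane preparations measured by filter-based scintillation counting after 1 h. Compounds first run at 25 uM in duplicate, then concentration series for actives; signal loss against DMSO baseline.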

For test [2], the target named is human Dopamine Transporter (DAT), SLC6A3 (gene 6531) (UniProt Q01959). As to the kind of experiment: NVS_TR_hDAT: NovaScreen (NVS) Transporter Assay for human Dopamine Transporter (DAT) (AID 2283374).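 Further: activity means loss of bound radioligand signal relative to DMSO.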 In short, it runs like this:
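Duplicate single-point screening at 25 uM preceded concentration-series follow-up of actives. Binding was measured by competitive displacement of a radioligand from DAT protein, filter-counted by scintillation 1 h after dosing. Decrease relative to DMSO taken as activity.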

The nature of test [3]: CCTE_Shafer_MEA_acute_per_network_burst_spike_number_mean: CCTE's Neural Acute Assay for Average Number of Spikes in a Network Burst, Shafer Lab (AID 2284019; active means hit-call score of the fitted dose curve at least 0.9, where 1 is the maximum; inactive means score below 0.9;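 further: curve fitted for loss of signal so actives reduce spikes per network burst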). In a few lines:
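Percent change from baseline in mean spikes per network burst, spikes detected at 8x rms noise. Each compound at 0.03-40 uM in at least three wells of rat cortical cultures, recorded 40 min before and 40 min during exposure.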

Test [4] in a line: CCTE_Shafer_MEA_acute_per_network_burst_spike_number_std: CCTE's Neural Acute Assay for Standard Deviation of Number of Spikes in a Network Burst, Shafer Lab (AID 2284020; active means hit-call score of the fitted dose curve at least 0.9, where 1 is the maximum; inactive means score below 0.9;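 further: fitted for decrease in spike-number SD versus DMSO so actives lower it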). In a few lines:
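Endpoint: percent change from 40 min baseline in standard deviation of spikes per network burst, after 40 min compound exposure (0.03-40 uM, 37 C). Cortical rat neurons on MEA at DIV 13 or 15; spikes detected at 8x rms noise, 300-5000 Hz band-pass.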

Test [5] can be described thus: CCTE_Shafer_MEA_acute_per_network_burst_electrodes_number_mean: CCTE's Neural Acute Assay for Mean Number of Electrodes in a Network Burst, Shafer Lab (AID 2284021; active means hit-call score of the fitted dose curve at least 0.9, where 1 is the maximum; inactive means score below 0.9;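 further: curves fitted for decreases only so hits reduce electrodes per burst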). In a few lines:
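Rat primary cortical neurons on 48-well MEAs, DIV 13 or 15, were treated at 0.03-40 uM. Spikes were detected at 8x rms noise and recorded at 37 C. The mean electrodes per network burst in a 40 min exposure recording was expressed as percent change from a 40 min baseline.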

A short description of test [6]: CCTE_Shafer_MEA_acute_network_burst_percentage: CCTE's Neural Acute Assay for Percentage of Network Bursts, Shafer Lab (AID 2284022; active means hit-call score of the fitted dose curve at least 0.9, where 1 is the maximum; inactive means score below 0.9;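 further: curves fitted for loss so actives lower network burst percentage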). In a few lines: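 Rat primary cortical neuron networks on 48-well MEA plates, DIV 13 or 15, treated acutely with compound (0.03-40 uM, at least three wells). Percent of spikes within network bursts compared between 40-min recordings before and during exposure at 37 C, expressed as percent change.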

Test [7] can be described thus: CCTE_Shafer_MEA_acute_cross_correlation_area: CCTE's Neural Acute Assay for Area of Cross Correlation, Shafer Lab (AID 2284024; active means hit-call score of the fitted dose curve at least 0.9, where 1 is the maximum; inactive means score below 0.9;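 further: curves fitted for loss of cross-correlation area so actives lower synchrony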). In short, it runs like this: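 Rat primary cortical neurons on 48-well MEA, DIV 13 or 15; compounds 0.03-40 uM. Baseline and post-exposure 40 min recordings at 37 C; percent change in area under pooled inter-electrode cross-correlation near zero lag, relative to DMSO.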

Test [8] is described as follows: CCTE_Shafer_MEA_acute_synchrony_index: CCTE's Neural Acute Assay for Synchrony, Shafer Lab (AID 2284027; active means hit-call score of the fitted dose curve at least 0.9, where 1 is the maximum; inactive means score below 0.9;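 further: network synchrony index of spontaneous spiking in primary rat cortical neurons on MEAs; fitted for loss of signal so actives lower synchrony relative to DMSO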). In short, it runs like this: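 Acute exposure of rat primary cortical neurons (DIV 13 or 15) at 0.03-40 uM. Synchrony index, 40 min before vs after, as % change relative to DMSO control.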
Test [9] can be described thus: CCTE_Shafer_MEA_acute_LDH: CCTE's Lactate Dehydrogenase Assay for Cytotoxicity in the Neural Acute Assay, Shafer Lab (AID 2284086).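 Further: active means LDH release rises above DMSO vehicle level.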 In short, it runs like this:
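Cytotoxicity readout: spectrophotometric LDH activity in supernatant of rat primary cortical neurons, post-plating day 13 or 15, sampled after 40 min compound exposure; signal gain relative to DMSO baseline.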

For test [10], the target named is human Ephrin type-A Receptor 1 (EphA1), EPHA1 (gene 2041) (UniProt P21709). In words: NVS_ENZ_hEphA1: NovaScreen (NVS) Enzymatic Assay for human Ephrin type-A Receptor 1 (EphA1) (AID 2283158).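 Further: activity is signal loss versus DMSO meaning EphA1 kinase inhibition.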 In short, it runs like this: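 Cell-free kinase activity with recombinant protein, 1 hour after dosing; product separated by electrophoretic mobility shift, fluorescence read. Primary screen at 25 uM in duplicate; hits run as concentration-response up to 50 uM, relative to DMSO.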

For test [11], the target named is human Phosphoinositide 3-kinase alpha (PI3Ka), PIK3CA (gene 5290) (UniProt P42336). In words: NVS_ENZ_hPI3Ka: NovaScreen (NVS) Enzymatic Assay for human Phosphoinositide 3-kinase alpha (PI3Ka) (AID 2283196). In short, it runs like this:
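Enzyme activity as fluorescence after mobility-shift separation of substrate and product, 1 h reaction, recombinant human PI3Kα; concentration-response to 50 uM max for chemicals passing a 25 uM duplicate screen.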

For test [12], the target named is Nuclear receptor subfamily 1 group I member 2 (Homo sapiens) (UniProt O75469). In words: NVS_NR_hPXR: NovaScreen (NVS) Nuclear Receptor Binding Assay for human Pregnane X Receptor (PXR) (AID 2283365).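 Further: a drop in FRET signal versus DMSO baseline means the compound binds.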 In short, it runs like this:
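Cell-free TR-FRET binding assay with extracted human PXR protein, read 2 h after dosing. Primary screen run in duplicate at 25 uM, actives followed in concentration series; loss of signal fitted against DMSO baseline.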

Test [13] relates to Sodium/Iodide Symporter (NIS), SLC5A5 (gene 6528). In words: CPHEA_Stoker_NIS_Inhibition_RAIU: CPHEA's Radioactive Iodide Uptake (RAIU) Assay for Sodium/Iodide Symporter (NIS) Inhibition, Stoker and Laws Labs (AID 2283841). In short, it runs like this:
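Iodide uptake read as CPM of intracellular 125I (final 329 pM) after 2 h room-temperature exposure in HEPES-buffered HBSS, pH 7.4. Human NIS-expressing HEK293T cells; six concentrations 0.001–100 uM, 0.5% DMSO, normalised to DMSO wells.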

The nature of test [14]: CPHEA_Stoker_NIS_Cytotoxicity: Cytotoxicity Assessment for CPHEA's Radioactive Iodide Uptake (RAIU) Assay for Sodium/Iodide Symporter (NIS) Inhibition, Stoker and Laws Labs (AID 2283897). In a few lines: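 CellTiter-Glo ATP luminescence gauged viability in HEK293T cells expressing human NIS after 2 h chemical exposure. Concentrations ran 0.001–100 uM in 0.5% DMSO; DMSO served as baseline for the loss-of-signal fit.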

Test [15] concerns the target chimpanzee Androgen Receptor (AR), AR (gene 747460) (UniProt O97775). In words: NVS_NR_cAR: NovaScreen (NVS) Nuclear Receptor Binding Assay for chimpanzee Androgen Receptor (AR) (AID 2283346).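 Further: radioligand displacement from AR measured by scintillation counting in a cell-free assay; a loss of bound radioligand signal versus DMSO counts as binding.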 In a few lines: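 Cell-free competition binding with insect-cell (Sf9/Sf21) extracted chimpanzee AR; scintillation signal from lysate at 72 h. Screened in duplicate at 25 uM, then concentration-response for actives; fitting relative to DMSO.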

The target in test [16] is Peroxisome proliferator-activated receptor gamma (Homo sapiens) (UniProt P37231). As to the kind of experiment: NVS_NR_hPPARg: NovaScreen (NVS) Nuclear Receptor Binding Assay for human Peroxisome Proliferator-activated Receptor gamma (PPARg) (AID 2283370). In short, it runs like this:
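Cell-free fluorescence polarization binding to human PPARg protein, read 2 h after dosing. Primary screen in duplicate at 25 uM, actives followed in concentration series; loss of signal relative to DMSO scored.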

Test [17] can be described thus: CCTE_Deisenroth_AIME_384WELL_CTox_Active: Cytotoxicity Assessment (CTOX) in CCTE's 384-well Estrogen Receptor Transactivation Assay with AIME metabolic competence (metabolism positive), Deisenroth Lab (AID 2284037).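 Further: chemicals first conditioned 2 h by alginate-bound induced rat liver S9 before cells; activity means signal loss indicating cell death.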 In a few lines:
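Cytotoxicity in VM7Luc4E2 breast cells, 24 hour, measured as protease-substrate fluorescence loss, after 2-hour metabolic conditioning with induced rat hepatic S9 in alginate microspheres. Concentrations 0.002 - 200 uM, 10 points, bidirectional fitting.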

A short description of test [18]: CEETOX_H295R_MTT_cell_viability: Viability Assessment in the CeeTox HT-H295R MTT Assay (AID 2283718; active means hit-call score of the fitted dose curve at least 0.9, where 1 is the maximum; inactive means score below 0.9). In short, it runs like this: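 MTT reduction (0.5 mg/ml, 4 h at 37 C; absorbance at 570 and 650 nm) gave viability as background-corrected percent change versus controls. H295R cells had 48 h forskolin (10 uM) prestimulation, then 48 h chemical exposure at 0.1% DMSO.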

Test [19] addresses bovine Estrogen Receptor (ER), ESR1 (gene 407238) (UniProt P49884). In words: NVS_NR_bER: NovaScreen (NVS) Nuclear Receptor Binding Assay for bovine Estrogen Receptor (ER) (AID 2283345).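 Further: actives lower the bound radioligand count which means they displace the ER ligand.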 In a few lines:
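Displacement of a radioligand from estrogen receptor in bovine uterine membrane preparations; scintillation signal taken at 18 hours, DMSO as baseline. Single-concentration duplicates (25 uM) preceded concentration-response follow-up of actives.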

Records with an inconclusive call do not appear. Activity calls are given as the source filed them. How the source made its calls, unless noted: active means hit-call score of the fitted dose curve at least 0.9, where 1 is the maximum; inconclusive means response in the unintended direction; inactive means score below 0.9.

Sequence of human Ephrin type-A Receptor 1 (EphA1), EPHA1 (gene 2041) (P21709 whole entry, looked up): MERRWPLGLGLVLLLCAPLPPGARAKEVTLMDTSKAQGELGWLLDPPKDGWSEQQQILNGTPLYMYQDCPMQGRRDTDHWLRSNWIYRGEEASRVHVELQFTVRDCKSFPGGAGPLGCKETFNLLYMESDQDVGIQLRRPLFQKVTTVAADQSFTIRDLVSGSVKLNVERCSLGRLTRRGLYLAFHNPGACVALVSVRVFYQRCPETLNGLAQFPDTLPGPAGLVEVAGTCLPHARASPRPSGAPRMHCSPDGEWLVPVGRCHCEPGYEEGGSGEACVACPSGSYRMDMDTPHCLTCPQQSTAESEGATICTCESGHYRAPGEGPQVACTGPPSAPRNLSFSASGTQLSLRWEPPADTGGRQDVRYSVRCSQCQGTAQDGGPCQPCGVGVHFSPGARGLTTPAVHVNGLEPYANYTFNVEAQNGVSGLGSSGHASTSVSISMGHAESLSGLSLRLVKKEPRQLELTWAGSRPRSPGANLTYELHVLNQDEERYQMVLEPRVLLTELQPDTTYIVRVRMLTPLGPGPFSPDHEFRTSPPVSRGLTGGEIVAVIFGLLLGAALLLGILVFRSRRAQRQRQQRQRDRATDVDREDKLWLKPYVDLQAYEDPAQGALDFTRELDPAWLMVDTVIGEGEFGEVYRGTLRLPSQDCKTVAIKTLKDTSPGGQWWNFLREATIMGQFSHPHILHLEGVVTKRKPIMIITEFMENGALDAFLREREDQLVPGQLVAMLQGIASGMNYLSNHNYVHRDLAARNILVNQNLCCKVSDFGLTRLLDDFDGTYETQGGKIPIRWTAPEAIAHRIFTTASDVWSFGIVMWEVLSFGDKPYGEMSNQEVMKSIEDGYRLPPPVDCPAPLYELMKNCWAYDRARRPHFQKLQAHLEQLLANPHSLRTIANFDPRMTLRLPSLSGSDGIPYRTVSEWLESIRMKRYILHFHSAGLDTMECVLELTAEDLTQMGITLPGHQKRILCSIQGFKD
Sequence of chimpanzee Androgen Receptor (AR), AR (gene 747460) (O97775 whole entry, looked up): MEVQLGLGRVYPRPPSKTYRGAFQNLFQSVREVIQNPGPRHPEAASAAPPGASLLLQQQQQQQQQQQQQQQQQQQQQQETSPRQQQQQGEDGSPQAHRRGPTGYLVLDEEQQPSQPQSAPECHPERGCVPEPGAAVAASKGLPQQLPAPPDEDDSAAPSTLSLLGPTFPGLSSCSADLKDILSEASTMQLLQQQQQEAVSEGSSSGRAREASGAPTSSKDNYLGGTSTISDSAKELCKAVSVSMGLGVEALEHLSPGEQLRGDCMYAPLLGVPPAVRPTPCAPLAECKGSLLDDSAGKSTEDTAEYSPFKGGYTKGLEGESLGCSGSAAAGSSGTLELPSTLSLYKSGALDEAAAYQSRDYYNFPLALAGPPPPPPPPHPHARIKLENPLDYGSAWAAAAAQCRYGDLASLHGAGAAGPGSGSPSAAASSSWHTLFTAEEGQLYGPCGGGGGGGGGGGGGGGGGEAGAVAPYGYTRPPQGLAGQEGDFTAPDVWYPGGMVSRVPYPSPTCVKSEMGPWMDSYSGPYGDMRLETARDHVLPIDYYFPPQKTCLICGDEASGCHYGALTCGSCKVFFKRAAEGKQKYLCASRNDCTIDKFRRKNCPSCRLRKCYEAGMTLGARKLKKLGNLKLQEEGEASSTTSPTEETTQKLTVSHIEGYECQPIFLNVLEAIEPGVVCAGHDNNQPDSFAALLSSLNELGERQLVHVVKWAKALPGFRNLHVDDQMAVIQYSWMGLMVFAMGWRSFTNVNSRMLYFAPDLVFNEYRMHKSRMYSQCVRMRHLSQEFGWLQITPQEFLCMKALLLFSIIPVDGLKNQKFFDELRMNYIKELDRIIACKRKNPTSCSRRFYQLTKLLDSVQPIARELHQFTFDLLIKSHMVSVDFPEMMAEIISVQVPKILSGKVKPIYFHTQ
Sequence of Peroxisome proliferator-activated receptor gamma (Homo sapiens) (P37231 whole entry, looked up): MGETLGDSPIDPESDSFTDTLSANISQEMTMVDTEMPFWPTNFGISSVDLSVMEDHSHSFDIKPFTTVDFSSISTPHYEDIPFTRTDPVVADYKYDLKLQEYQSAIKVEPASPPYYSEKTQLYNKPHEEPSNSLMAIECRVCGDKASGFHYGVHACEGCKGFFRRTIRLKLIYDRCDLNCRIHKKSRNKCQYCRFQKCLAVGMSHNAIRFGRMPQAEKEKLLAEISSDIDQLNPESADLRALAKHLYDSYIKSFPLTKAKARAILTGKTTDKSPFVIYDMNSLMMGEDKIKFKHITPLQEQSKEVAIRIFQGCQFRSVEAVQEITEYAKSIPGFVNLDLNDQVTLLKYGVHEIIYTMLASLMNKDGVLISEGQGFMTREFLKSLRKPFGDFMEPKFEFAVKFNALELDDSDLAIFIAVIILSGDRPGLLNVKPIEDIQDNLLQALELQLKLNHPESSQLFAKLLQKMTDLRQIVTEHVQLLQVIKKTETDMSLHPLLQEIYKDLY
Sequence of human Phosphoinositide 3-kinase alpha (PI3Ka), PIK3CA (gene 5290) (P42336 whole entry, looked up): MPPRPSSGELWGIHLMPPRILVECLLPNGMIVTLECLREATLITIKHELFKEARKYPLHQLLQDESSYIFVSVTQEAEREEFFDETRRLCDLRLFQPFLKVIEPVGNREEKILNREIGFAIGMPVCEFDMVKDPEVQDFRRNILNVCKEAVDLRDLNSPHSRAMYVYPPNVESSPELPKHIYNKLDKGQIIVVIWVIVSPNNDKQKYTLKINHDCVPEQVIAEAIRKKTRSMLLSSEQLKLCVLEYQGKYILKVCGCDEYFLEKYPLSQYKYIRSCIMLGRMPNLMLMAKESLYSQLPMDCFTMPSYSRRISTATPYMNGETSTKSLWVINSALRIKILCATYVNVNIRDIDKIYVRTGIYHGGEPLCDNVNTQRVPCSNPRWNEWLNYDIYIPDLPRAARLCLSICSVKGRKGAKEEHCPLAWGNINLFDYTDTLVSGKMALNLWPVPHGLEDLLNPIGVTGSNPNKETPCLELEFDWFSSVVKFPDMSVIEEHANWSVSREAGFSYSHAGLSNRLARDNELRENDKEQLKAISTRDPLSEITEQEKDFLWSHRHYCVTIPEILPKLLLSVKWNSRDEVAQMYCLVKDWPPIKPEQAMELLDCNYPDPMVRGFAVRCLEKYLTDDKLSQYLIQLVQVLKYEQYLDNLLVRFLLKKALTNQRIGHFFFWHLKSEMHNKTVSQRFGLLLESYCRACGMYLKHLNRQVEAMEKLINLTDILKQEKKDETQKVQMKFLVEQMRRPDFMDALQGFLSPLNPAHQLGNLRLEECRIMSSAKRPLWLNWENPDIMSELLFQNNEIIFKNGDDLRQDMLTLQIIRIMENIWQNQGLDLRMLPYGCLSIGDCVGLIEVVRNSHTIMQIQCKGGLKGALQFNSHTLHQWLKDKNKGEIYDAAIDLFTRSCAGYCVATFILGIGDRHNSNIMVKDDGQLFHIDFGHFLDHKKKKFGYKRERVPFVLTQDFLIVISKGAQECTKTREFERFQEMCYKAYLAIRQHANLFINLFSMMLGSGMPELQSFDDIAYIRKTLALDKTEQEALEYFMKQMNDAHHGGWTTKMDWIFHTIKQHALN
Sequence of bovine Estrogen Receptor (ER), ESR1 (gene 407238) (P49884 whole entry, looked up): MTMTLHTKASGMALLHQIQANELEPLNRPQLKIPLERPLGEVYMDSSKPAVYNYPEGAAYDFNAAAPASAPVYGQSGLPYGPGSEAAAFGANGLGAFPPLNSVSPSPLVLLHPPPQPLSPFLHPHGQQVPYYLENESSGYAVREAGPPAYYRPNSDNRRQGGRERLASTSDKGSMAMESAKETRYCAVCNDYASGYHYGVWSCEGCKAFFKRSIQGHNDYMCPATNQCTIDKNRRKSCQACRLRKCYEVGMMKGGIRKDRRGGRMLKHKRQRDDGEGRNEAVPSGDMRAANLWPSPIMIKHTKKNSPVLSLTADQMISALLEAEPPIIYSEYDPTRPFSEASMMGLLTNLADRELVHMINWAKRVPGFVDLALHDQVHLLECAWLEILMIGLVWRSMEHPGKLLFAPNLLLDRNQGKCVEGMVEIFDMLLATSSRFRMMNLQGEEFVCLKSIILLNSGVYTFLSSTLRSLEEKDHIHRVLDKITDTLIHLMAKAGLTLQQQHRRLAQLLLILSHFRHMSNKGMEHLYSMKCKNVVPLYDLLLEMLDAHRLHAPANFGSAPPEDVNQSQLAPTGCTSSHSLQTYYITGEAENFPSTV
Sequence of human Dopamine Transporter (DAT), SLC6A3 (gene 6531) (Q01959 whole entry, looked up): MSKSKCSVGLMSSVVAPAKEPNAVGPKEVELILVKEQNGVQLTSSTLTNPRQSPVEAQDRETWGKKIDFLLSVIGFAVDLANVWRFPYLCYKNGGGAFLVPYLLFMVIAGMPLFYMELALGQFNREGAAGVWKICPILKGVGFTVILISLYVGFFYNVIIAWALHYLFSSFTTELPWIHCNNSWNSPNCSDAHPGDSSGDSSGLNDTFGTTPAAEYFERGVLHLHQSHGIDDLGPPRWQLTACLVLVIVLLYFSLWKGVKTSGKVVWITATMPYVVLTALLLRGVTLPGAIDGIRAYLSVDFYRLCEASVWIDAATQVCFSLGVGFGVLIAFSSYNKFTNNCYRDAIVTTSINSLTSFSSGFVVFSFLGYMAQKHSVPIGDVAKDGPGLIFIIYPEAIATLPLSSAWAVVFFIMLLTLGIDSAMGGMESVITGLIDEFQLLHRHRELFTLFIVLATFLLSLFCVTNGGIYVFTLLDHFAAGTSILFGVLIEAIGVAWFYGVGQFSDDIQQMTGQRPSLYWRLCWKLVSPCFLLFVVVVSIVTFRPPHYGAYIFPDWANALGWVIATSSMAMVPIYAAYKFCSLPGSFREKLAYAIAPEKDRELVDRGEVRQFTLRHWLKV
Sequence of human Peripheral-type Benzodiazepine Receptor (PBR), TSPO (gene 706) (P30536 whole entry, looked up): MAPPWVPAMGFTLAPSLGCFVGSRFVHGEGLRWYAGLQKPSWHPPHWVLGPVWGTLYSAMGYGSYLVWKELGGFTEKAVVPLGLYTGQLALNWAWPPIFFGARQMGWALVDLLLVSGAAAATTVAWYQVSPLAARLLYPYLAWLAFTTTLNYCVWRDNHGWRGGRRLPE

As for `CN(C)c1ccc(C(c2ccccc2)c2ccc(N(C)C)cc2)cc1`, the AC50 in test [1] was 2.78 µM (active).

Regarding `CN(C)CCC(c1ccc(Cl)cc1)c1ccccn1` (stereo not drawn), the AC50 in test [2] is 2.54 µM (active); in test [3], 3.62 µM (active); in test [4] it was 19.5 µM (active); in test [5], 3.59 µM (active); in test [6], 22.8 µM (active); in test [8], 27.7 µM (active). Also, the outcome in [7] and in test [9] was inactive.

As to `CCCOCCC`, the result in test [10] and in [11] was inactive. For `C=C1CC[C@H]2C[C@@H]1C2(C)C`, the compound was classed as inactive in test [12]. As to `O=C(OCc1ccccc1)c1ccccc1`, the result in [12], in test [13] and in test [14] was inactive. As for `Cc1ccccc1S(N)(=O)=O`, the compound was called inactive in test [10] and in [11]. Moreover, the AC50 in test [15] was 1.88 µM (active). Turning to `Cc1cc(-n2nc3ccc(Cl)cc3n2)c(O)c(C(C)(C)C)c1`, the AC50 in test [15] is 0.741 µM (active).

Turning to `Cc1cccnc1`, the outcome in [16], in test [13] and in test [14] was inactive.

For `C1=CCC=C1`, the outcome in test [17] was inactive. In the case of `Cc1cc(C)c(S(=O)(=O)O)cc1N=Nc1cc(S(=O)(=O)O)c2ccccc2c1O`, the outcome in test [16] was inactive.

For `F[B-](F)(F)F`, the call in test [16] was inactive. Further, in [13], the AC50 was 0.82 µM (active). With `COc1ccccc1OCC(O)CO` (stereo not drawn), the compound was called inactive in test [10]. As to `O=C(O)c1ccccc1C(=O)O`, the compound was classed as inactive in test [18]. As to `Clc1ccccn1`, the AC50 in test [10] was 9.99 µM (active). As to `CCCCCC1CCCC(=O)O1` (stereo not drawn), in test [15], the call was inactive. `CCCCOC(=O)COc1ccc(Cl)cc1Cl`: the call in test [18] and in test [17] was inactive. Consider `CCC(C)NC(N)=O` (stereo not drawn), for which, in test [2], the AC50 is 26.9 µM (active). On to `CC(=O)CCc1ccccc1`, for which the outcome in [11] was inactive.

As for `COC(=O)/C=C\C(=O)OC`, the outcome in test [15] was inactive. Regarding `Cc1cc2nc3c(=O)[nH]c(=O)nc-3n(C[C@H](O)[C@H](O)[C@H](O)CO)c2cc1C`, the call in test [19] and in [14] was inactive. In addition, the AC50 in test [13] is 25.8 µM (active). For `Cc1cc(O)cc(C)c1Cl`, the AC50 in test [1] was 8.12 µM (active). For the same compound, in test [18], the result was inactive. For the compound `CCC(C)=NO`, the result in [17] was inactive. Same read-out and setting: to `Oc1cccc2ccccc12` belongs “inactive”.

As to `COC(OC)C(C)c1ccccc1` (stereo not drawn), the compound was classed as inactive in test [19].
